The sample as a whole holds a higher share of hits than the screen did.
Pf Dd2 growth – blocks in vitro growth of P. falciparum Dd2; P. falciparum Dd2 growth, SYBR Green, 72 h; Potency, µM (top dose mostly 28.9 µM), usual class: inhibitors; actives 4.3% (n = 120,000); AID 1347417; active = well fitted inhibition curve with a large enough effect; also: nearly all actives have a fitted effect of over 65% in size
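Infected erythrocytes (Dd2, 0.3% parasitemia, 2.5% hematocrit final) are added to compound in RPMI-1640/Albumax II medium, grown 72 h at 37C in low oxygen, then lysed with saponin/Triton-X containing SYBR Green and read by fluorescence.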
A number is an active result; n = inactive; ! = repeats disagree; [ ] = remark or other dose.

SMILES	Pf Dd2 growth
O=C(NCCSc1c(-c2ccc(Cl)cc2)[nH]c2ccccc12)c1ccc(S(=O)(=O)N2CCOCC2)cc1	8.9µM
Cc1ccoc1-c1nc2ccncc2[nH]1	n
COCCNC(=O)CN1CN(c2ccccc2)C2(CCN(C(=O)NC3CCCCC3)CC2)C1=O	n
CCN(CC)CCCNC(=O)c1ccc2c(c1)N(Cc1c(F)cccc1Cl)C(=O)c1ccccc1S2	0.45µM
Cc1ccccc1Nc1cnc2ccc(-c3cccc(CO)c3)nn12	2.5µM
Cc1cc(CN2C[C@@H](CO)[C@H](NC(=O)C3CC3)C2)n(C)n1	n
Cc1nc2cccnc2n1CC1CCCN(C(=O)Nc2ccc(C(F)(F)F)cc2)C1 (stereo unspecified)	n
CCN(CC)CCNc1nc(C)nc2c1c(C)nn2C	n
O=C(NCC(F)F)C1CN(c2ccc(F)cc2)C(=O)N1 (stereo unspecified)	n
COC[C@H]1CCCN1[C@@H]1[C@H](O)[C@H](CO)O[C@@H]1CNS(=O)(=O)c1cccs1	n
CC(C)(C)C(=O)N1CCC2(CC1)OCC(C(=O)NC1CC1)N2C(=O)c1ccc(F)cc1 (stereo unspecified)	n
CCCCc1ccc(NC(=O)c2ccc(=O)n(Cc3cccc(C)c3)c2)cc1	n
O=C(NCc1cccnc1)C1CCC(=O)N(CCCN2CCCC2=O)C1 (stereo unspecified)	n
O=C(Cn1ccn2nc(-c3ccccc3)c(CO)c2c1=O)NCCC1=CCCCC1	n
CCOc1cc(C2C(C(=O)Nc3ccccc3)=C(C)Nc3ncnn32)cc(Br)c1O (stereo unspecified)	n
CCCCn1ccnc1C1CCCN(C(=O)c2ncc(F)cc2F)C1 (stereo unspecified)	n
CCC(=O)N1CCCN(CC)C2(CCOCC2)C1	n
CC(=O)N1CC2(CCCN2Cc2cccc(C(N)=O)c2)Cc2ccccc21 (stereo unspecified)	n
CCC(Sc1nncn2c1cc1occc12)C(=O)Nc1ccc(C)c(Cl)c1 (stereo unspecified)	14.1µM
O=C(NCc1nnc2ccc(-c3ccccc3)nn12)c1ccc[nH]c1=O	n
CC1=C[C@@H](CNC(=O)C2CC2)[C@H](C(C)C)C[C@H]1Cc1nc2ccncc2[nH]1	n
CCN(CC)C(=O)C(C)[C@@H]1CC[C@@]2(C)CC[C@H](NC(=O)CC(C)(C)C)[C@@H](C)[C@@H]2[C@H]1O (stereo partly specified)	n
COc1cccc(-c2cc(-c3ccncc3)c3cncn3c2)c1OC	10µM
CN1CCN(c2nc3c(c(=O)[nH]2)CCN(Cc2cn[nH]c2-c2ccccc2)CC3)CC1	n[5.79 µM]
COc1ccccc1-c1cc(-c2ccccc2)nc2c(C)noc12	n
SMILES	Pf Dd2 growth
CC(C)NC(=O)c1ccc(Cn2c(SCc3ccc(F)cc3)nc3cccnc32)cc1	n
Cn1nccc1C(O)c1cc2n(n1)CCN(CC(=O)N1CCOCC1)C2 (stereo unspecified)	n
CCOC(=O)C1CCN(C(=O)c2nn(-c3ccc(OC)c(Cl)c3)c(=O)c3c2c2ccccc2n3C)CC1	11µM
O=C(NC1CCNCC1)C1CCN(c2nc(-c3ccccc3)nc3c2CCC3)CC1	n
COc1cccc(-c2cc3c(=O)n(CCNC(=O)c4cc(Cl)ccc4F)ccn3n2)c1	n
Cc1cc(-c2cc3c(cn2)CN(Cc2ccc4[nH]ccc4c2)CCN3)ccn1	n
O=C(c1cccnc1OC1CCN(S(=O)(=O)c2ccccc2)C1)N1CCCCC1 (stereo unspecified)	n
CCc1cc(N2CCC(NCCc3cccc(Cl)c3)CC2)nc(C)n1	11.2µM
Cn1cnc(S(=O)(=O)N2CCCC(C(=O)NCCCN3CCCCCC3)CCNC(=O)CC2)c1 (stereo unspecified)	n
COc1cc(NC(=O)N2CC(c3noc(-c4ccccc4)n3)C2)cc(OC)c1OC	n
Oc1ccccc1CN1CCNc2cc(Nc3cccnc3)ncc2C1	8.9µM
Cc1ccc(C)c(N2CCN(C(=O)c3ccc4[nH]c(C)c(C)c4c3)CC2)c1	n
CCN1c2cc(C(=O)NCc3ccc(C)c(C)c3)ccc2C(=O)N2CCCCCC21 (stereo unspecified)	n
COc1ccccc1OC1CCN(Cc2cc3n(n2)CCNC3)CC1	n
COc1ccc(-c2noc(N3CCC(C(=O)Nc4ccc(OC)c(OC)c4)CC3)n2)cc1	n
O=C(NCc1ccc2c(c1)OCO2)C1CCc2sc(C(=O)N3CCCCCC3)cc2C1 (stereo unspecified)	n
Cc1ccsc1C(=O)N1CCC2(CC1)CC(N(C(=O)c1ccccc1)C1CC1)CCO2 (stereo unspecified)	n
CCC(=O)N1Cc2ccccc2CC2(CCCN2Cc2ccc(OC)cc2)C1 (stereo unspecified)	n
Cc1ccc(NC(=O)CCC2CCN(C(=O)c3ccccc3)CC2)cc1F	n
Cc1ccc(C)c(C(=O)NCc2nnc3cc(-c4nc(C)no4)ccn23)c1	n
Cc1ccc(C)c(NC(=O)C2CCCN(c3ncnc4onc(C)c34)C2)c1 (stereo unspecified)	n
C[C@@H]1C(=O)O[C@H]2[C@H]1CC[C@@]1(C)Cc3sc(NC(=O)c4ccncc4)nc3[C@@H](C)[C@H]21	n
CCc1cccc(NC(=O)CCS(=O)(=O)c2cc(Br)cc3c2N(C(C)=O)CC3)c1	n
Cc1cc(C)c(S(=O)(=O)NCCn2c(C)cnc2C2CCC2)cc1C	3.5µM
O=C(Nc1ccc2c(N3CCOCC3)ncnc2c1)c1cccc(Br)c1	0.89µM
SMILES	Pf Dd2 growth
COc1ccc(-n2nc(C3CCCN(Cc4cccc5ccccc45)C3)[nH]c2=O)cc1 (stereo unspecified)	n
O=C(c1ccc2cc[nH]c2c1)N1CCC2(CC1)CC(O)CCO2 (stereo unspecified)	n
O=C(c1ccsc1)N1CCC2(CC1)CC(N(C(=O)c1ccccc1)C1CC1)CCO2 (stereo unspecified)	n
C[S+](=O)([O-])N1Cc2ccccc2CC2(CCN(CC3CCCCC3)CC2)C1	n
O=C1CCN(C(=O)C2CCN(C(=O)c3ccco3)CC2)CCCCCCN1	n
O=C(O)C[C@@H]1CCN(C(=O)COc2ccccc2)C[C@@H]1CCN1CCN(c2ccc(F)cc2)CC1	n
COc1ccc(S(=O)(=O)N2CCC(n3cnnc3C3CC3)CC2)cc1	n
Cc1ccc(C(=O)N2CCN(C(=O)N3CC4CC(C3)[C@H]3CCCC(=O)N3C4)CC2)s1 (stereo partly specified)	n
COc1ccc(CN2CCOC[C@H](OC)C2)cn1	n
O=C(Nc1ccccc1)Nc1ccc(-c2nnc3n2CCCC3)cc1	n
COc1ccc(Cl)cc1C(=O)NCc1nnc2c(-c3nc(C(C)C)no3)cccn12	1.8µM
Cn1cc(-c2cc(=O)c3ccnc(NCc4ccc(F)cc4)c3o2)cn1	n
CCCc1nc(C(=O)NCC(C)Cn2nc(C)cc2C(F)(F)F)cs1 (stereo unspecified)	n
Cc1ccsc1C(=O)N1CCOc2ccc(CN3CCc4ccccc4C3)cc2C1	7.94µM
Cc1ccc(CNC(=O)Cn2c(-c3ccccc3)nc(C)c(CCO)c2=O)cc1	n
O=C(NCc1ccccc1F)c1ccc2c(c1)CNCCO2	n
CCC(C)S(=O)(=O)c1oc(-c2cccs2)nc1S(=O)(=O)c1ccccc1 (stereo unspecified)	12.6µM
Cc1cn2nc(C(=O)NCc3cccc(Cl)c3)cc2c(N2CCCC2)n1	n
CCOc1ccc(C(=O)N(C)C2CCc3nnc(C)n3CC2)cc1OCC (stereo unspecified)	n
Cc1oc2c(c1C(=O)N(C)CCc1ccccn1)CN(Cc1cccc(F)c1)CC2	n
CC(C)NC(=O)NC1CC2(CCN(Cc3ccc(O)cc3)CC2)c2ccccc21 (stereo unspecified)	2.8µM
CCN(CC)CCNC(=O)C1CCCN(c2ncnc3onc(C)c23)C1 (stereo unspecified)	n
Cc1ncccc1OC1(C(=O)N2CCCC2c2nc(C(C)C)no2)CCNCC1 (stereo unspecified)	n
COCCNC(=O)c1coc(COc2ccc3c(c2)C(c2cccc(F)c2)N(C(=O)C(C)C)CC3)n1 (stereo unspecified)	n

Source: PubChem BioAssay (National Center for Advancing Translational Sciences (NCATS))
